From PubChem
Compounds with a hit are over-represented: about 4.1% of the library has one in this group of screens.
AmpC no deterg: blocks E. coli AmpC beta-lactamase in detergent-free assay | Potency, µM (doses to about 57.1 µM), for the others: top-dose activity change, negative = inhibition, actives largely listed as inhibitors | AID 485341 | AmpC nitrocefin hydrolysis, absorbance 480 nm, 0.0001% Triton | 330,000 tested, 0.52% active | P00811;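 note: plate controls were no compound for no effect and no enzyme for full effect; nearly all actives have a fitted effect of over 20% in size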
Target sequence (P00811 whole entry, looked up): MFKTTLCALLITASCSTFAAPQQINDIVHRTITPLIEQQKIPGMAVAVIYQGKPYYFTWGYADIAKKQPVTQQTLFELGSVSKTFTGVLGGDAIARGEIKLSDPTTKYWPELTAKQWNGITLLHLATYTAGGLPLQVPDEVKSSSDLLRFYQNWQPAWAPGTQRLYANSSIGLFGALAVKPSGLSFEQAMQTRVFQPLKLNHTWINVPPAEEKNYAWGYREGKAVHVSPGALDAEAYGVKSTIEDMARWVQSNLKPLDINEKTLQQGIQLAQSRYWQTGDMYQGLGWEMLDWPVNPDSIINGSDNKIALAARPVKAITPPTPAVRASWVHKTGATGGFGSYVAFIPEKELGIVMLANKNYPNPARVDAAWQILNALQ
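20 mM phosphate pH 7.0 + 0.01% (detergent screen) or 0.0001% Triton X-100; 5.3 nM AmpC reagent; cpd preinc 15 min RT; nitrocefin (800 uM stock) to start; A480 q20 s × 4 min; Activity was normalised to no-enzyme and no-compound control wells.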
AmpC detergent: AmpC beta-lactamase inhibition with detergent present; AID 485294; AmpC hydrolysis of nitrocefin, absorbance 480 nm, 0.01% Triton; 370,000 tested, 0.041% active; P00811; Potency, µM (titrated, usually from 114 µM), for inactives: at the top dose activity change, negative = inhibition, actives largely listed as inhibitors;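 note: 0% = no-compound wells and -100% = no-enzyme wells; nearly all actives have a fitted effect of over 25% in size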
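AmpC (5.3 nM in the dispensed reagent) in 20 mM phosphate pH 7.0 with 0.01% (detergent screen) or 0.0001% Triton X-100 was preincubated with compounds for 15 min at room temperature. Nitrocefin was then added from an 800 uM solution, and hydrolysis was followed at 480 nm.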
Sm TGR inh: blocks Schistosoma mansoni thioredoxin glutathione reductase; Q962Y6; purified TGR, DTNB reduction, TNB absorbance 405 nm; Potency, µM (doses to about 114 µM), for inactives: at the top dose activity change, negative = inhibition, most hits filed as inhibitors; 360,000 tested, 3% active; AID 485364; note: nearly all actives have a fitted effect of over 60% in size
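First, TGR (20 nM dispensed) and NADPH were mixed with compound. Second, a 15 min room-temperature incubation followed. Third, further NADPH and then DTNB were added to start the reaction. Finally, TNB absorbance was monitored kinetically.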
AMA1-RON2 inh: disrupts binding of P. falciparum AMA1 to RON2; AlphaScreen AMA1-biotinylated RON2 peptide binding; Potency, µM (series often up to 58.2 µM), for inactives: at the highest dose activity change, negative = inhibition, hits mostly inhibitors; 360,000 tested, 0.2% active;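 note: 0% = vehicle wells and -100% = peptide control; nearly all actives have a fitted effect of over 45% in size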
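AMA1 (3D7) with his tag at 25 nM final met compounds first, then biotinylated RON2 peptide at 25 nM; detection used donor plus acceptor beads, 10 µg/mL apiece, read by AlphaScreen after 30 min at room temperature.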
FMDV inh: blocks foot and mouth disease virus; 410,000 tested, 1.2% active; FMDV antiviral cell-based qHTS; Potency, µM (highest dose often 57.9 µM), for the others: top-dose activity change, negative = inhibition, most hits filed as inhibitors; calls by dose curve; tested in HEK293T cells; note: read-out not given here; nearly all actives have a fitted effect of over 45% in size
* = called active by the depositor; ? = inconclusive; . = not tested or not shown. Unless noted, calls come from the whole dose curve; as a rule, active = well fitted curve in the direction sought with a large enough effect; inconclusive = small, poorly fitted or top-dose-only effect, or another doubt; inactive = no such curve, though single readings can be large; an effect the other way counts as inactive or inconclusive. Unless noted, % is set by controls: 0 for no effect and ±100 for the full control effect; potency is the fitted concentration of half-maximal effect.

SMILES	AmpC no deterg	AmpC detergent	Sm TGR inh	AMA1-RON2 inh	FMDV inh
COC(=O)C[C@H](NC(=O)[C@H](C)NC(=O)[C@@H](NC(=O)OCc1ccccc1)C(C)C)C(=O)CF	.	.	.	.	-11%
O=[N+]([O-])c1cc(-c2ccc([As](=O)(O)O)cc2)ccc1[As](=O)(O)O	-13%	-4%	8.9µM*	.	.
Cc1ccc(CN(Cc2ccco2)c2cnc(S(C)(=O)=O)nc2C(=O)Nc2ccc(Br)cc2)o1	.	5%	-1%	.	-8%
Cc1cc(C(=O)CSc2ncnc3ccccc23)c(C)n1C1CC1	-31%	-9%	-13%	-3%	-30%
COc1ccc(C2/C=C\CN(Cc3ccco3)CC(=O)N2Cc2ccc(F)cc2)cc1 (centres undefined)	28%	0%	32µM*	9%	-20%
O=[N+]([O-])c1cccc2c([As](=O)(O)O)cccc12	-13%	2%	-27%	2%	-5%
CCC(C)N1CC23C=CC(O2)C(C(=O)OC)C3C1=O (centres undefined)	22µM*	2%	-31%	-2%	8%
CCCCNC(=O)CCCn1c(=O)c2ccccc2n(Cc2cccc(Cl)c2)c1=O	.	-6%	-6%	.	-22%
Cc1cccc(CNC(=O)c2c3n(c(C)cc2=O)-c2ccccc2SC(c2sccc2C)C3)n1 (centres undefined)	.	.	.	.	0%
CN1CCc2c(sc3c2C(=O)NC(c2ccccn2)N3)C1 (centres undefined)	13%	-10%	40µM*	-37%	12%
CC(C)Oc1ccc(C(=O)NCC2Cc3cc(F)cc(-c4cnccn4)c3O2)cc1 (centres undefined)	.	.	.	.	0%
CC(C)CCN(Cc1ccco1)C(=O)Cn1ncc2c([nH]c3ccccc32)c1=O	.	2%	-27%	.	?
CCCSc1nnc(NC(=O)Nc2ccc(C)cc2)s1	-48%	-2%	14%	0%	2%
Cc1ccc(-n2nc(C)c(NC(=O)CCl)c2C)cc1	-4%	5%	50µM*	-5%	-25%
COc1cccc(/C=C/c2[nH]c(=O)[nH]c(=O)c2[N+](=O)[O-])c1O	-6%	0%	35µM*	-12%	-4%
O=C(NCC1Cc2cccc(-c3cnccn3)c2O1)c1ccc2c(c1)OCCO2 (centres undefined)	.	.	.	.	47%
CCN1CCCC1CNC(=O)c1cnn(-c2nccc(-c3cc4ccccc4o3)n2)c1C1CC1 (centres undefined)	.	.	.	.	-11%
Cc1ccc(Nc2nnc(SCC(=O)Nc3cccc(S(=O)(=O)NC4=NCCCCC4)c3)s2)c(C)c1	3%	3%	1%	-1%	32µM*
CCC1(C2CCN(C(=O)c3ccc(C)c(C)c3)CC2)NC(=O)N(CCc2scnc2C)C1=O (centres undefined)	.	.	.	.	12%
N#Cc1ccc(NC(=O)COCc2cc(-c3ccc4c(c3)OCO4)on2)cc1	.	-6%	-2%	.	3%
CCC(C)NC(=O)CS(=O)Cc1nc(-c2cccc(OC)c2)oc1C (centres undefined)	-5%	-14%	28µM*	0%	-21%
Cc1noc(C)c1C(=O)N1CCC[C@@]2(CCN(c3ccccn3)C2)C1	.	.	.	.	-2%
N#Cc1cc(-c2ccccc2)[nH]c1-c1nccc2ccccc12	-35%	-2%	19%	0%	28µM*
CCSc1ccc([C@@H]2[C@@H]3C(=O)N(CC)C(=O)[C@@H]3[C@]3(C(=O)OC)CCCN23)cc1	129%	?	35µM*	-5%	0%
CC(C)N(C(=O)Cn1cc(S(=O)(=O)Cc2ccc(Br)cc2)c2ccccc21)C(C)C	.	-6%	2%	.	1%
CCN(CC)C(=O)Cn1cc(C(=O)C(=O)NCc2ccco2)c2ccccc21	-10%	5%	40µM*	-8%	-3%
Cc1cccc(NC(=O)c2cc(-c3ccccn3)nc3ccccc23)c1C	49%	1%	14%	4%	14µM*
COc1ccc(CCNC(=O)CSc2nnc(-c3ccco3)c(-c3ccco3)n2)cc1OC	-11%	?	2.2µM*	.	.
